Reference: PubChem BioAssay AID2546 (National Center for Advancing Translational Sciences (NCATS), 2010)
The campaign covered roughly 310,000 compounds. About 11,000 (3.5%) were called active. About 8% were inconclusive and are not listed. The call rests on the fitted dose curve; in most records, active means well fitted inhibition curve with a large enough effect; inconclusive means small, poorly fitted or top-dose-only effect, or effect the other way; inactive means flat fitted curve, though single readings scatter. The list comes from a sample in which actives are over-represented; it also holds similar structures and randomly drawn compounds.

Assay: VP16 counterscreen qHTS for inhibitors of ROR gamma transcriptional activity;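 further: Gal4-VP16 expression switched on by copper sulfate through the metallothionein promoter; nearly all actives have a fitted effect of over 50% in size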
Conditions: Drosophila S2 Gal4-VP16 UAS-luciferase, luminescence, 20 h; series mostly up to 53.6 µM; activity, negative = inhibition: at the top concentration
On the % scale 0 is the no-effect control and ±100 the full control effect; potency means the concentration at half of the fitted maximal effect.

SMILES	activity, negative = inhibition	Potency
C=CCn1c(SCC(=O)NC23CC4CC(CC(C4)C2)C3)nc(O)cc1=O	-4.61% (inactive)	
CCCCNC(=O)CN1C(=O)NC(Cc2ccccc2)(Cc2ccccc2)C1=O	-1.76% (inactive)	
Cc1ccc(N(C(=O)c2snc(C(N)=O)c2N)C(C(=O)NCC2CCCO2)c2c[nH]c3ccccc23)cc1 (stereo not given)	4.57% (inactive)	
Cc1ccc(OC(=O)c2cc3ccccc3o2)cc1	-4.47% (inactive)	
CC(C)c1ccc(NC2CCCN(C(=O)c3ccncc3)C2)cc1 (stereo not given)		1.58 µM (active)
CCn1c(O)c(N=NC(=O)c2cccc(S(=O)(=O)N3CCCCC3)c2)c2ccccc21	2.98% (inactive)	
Cc1cccc(OCCC(=O)Nc2ccccc2C(N)=O)c1	1.04% (inactive)	
COc1ccc(C(O)(C2CCCCC2)C(CN2CCCC2)c2ccccc2)cc1 (stereo not given)	-9.79% (inactive)	
COc1ccc(OCc2cc(C(=O)N3CCCC3)no2)c2ccccc12	12.5% (inactive)	
COc1ccc(OC)c(Nc2nc(-c3ccc(O)c(O)c3)cs2)c1		8.91 µM (active)
Cc1ccc2occ(/C=N/NC(=O)c3ccccc3C)c(=O)c2c1	-18.9% (inactive)	
c1coc(CNc2ncnc3ccccc23)c1		10 µM (active)
COc1ccc(-c2nn(-c3ccccc3)cc2C(=O)Nc2nccs2)cc1OC		22.4 µM (active)
COc1ccc(S(=O)(=O)Nc2ccc(O)c(Sc3nc4ccccc4s3)c2)cc1	-20.8% (inactive)	
CCOc1ccc(C)cc1S(=O)(=O)NC1CCCCCC1	23.3% (inactive)	
Cn1c(SCC(=O)N2CCCC2)nnc1-c1cccs1	-10.6% (inactive)	
Cc1ccc(NC(=O)C(=O)NCc2ccco2)c(C)c1	21.4% (inactive)	
Cc1cc(/C=N/NC(N)=O)c(C)n1C1CCCCC1	-0.922% (inactive)	
Cc1ccc(S(=O)(=O)c2nc(-c3cccs3)oc2NCc2cccnc2)cc1	3.93% (inactive)	
CCC(C(=O)NC1CCCCC1)N(C(=O)c1snc(C(N)=O)c1N)c1ccc(OC)cc1OC (stereo not given)	0.216% (inactive)	
CC(C)c1ccc(/C=C/C(=O)NNC(=O)c2cccnc2)cc1	-4.54% (inactive)	
COc1ccc(CC(=O)N/N=C/c2cc([N+](=O)[O-])cc(Br)c2O)cc1		3.16 µM (active)

SMILES	activity, negative = inhibition	Potency
CCOc1cc2[nH]c(=S)n(Cc3ccc(C(=O)NCCOC)cc3)c(=O)c2cc1OCC	-3.44% (inactive)	
Cc1ccc(-c2csc(-c3c[nH]c4ccccc34)n2)cc1	13.1% (inactive)	
COC(=O)c1ccc(Nc2ncnc3sccc23)cc1	3.15% (inactive)	
COc1cc(/C=C/CO)cc(OC)c1O[C@@H]1O[C@H](CO)[C@@H](O)[C@H](O)[C@H]1O	-3.49% (inactive)	
Cc1ccc(/C=N/NC(=O)c2cc3ccccc3cc2O)o1		1.58 µM (active)
COc1ccc(NC(=O)CCN2C(=O)/C(=C/c3ccc4c(c3)OCO4)SC2=S)cc1	-2.97% (inactive)	
CCc1ccc(-c2nnn(Cc3nc4ccccc4s3)n2)cc1		10 µM (active)
COc1ccc(-c2cn3cccnc3n2)cc1	-23.4% (inactive)	
Cc1cccnc1CCNC(=O)C1CCC(=O)N(Cc2cccc(F)c2)C1 (stereo not given)	-1.61% (inactive)	
COC(=O)C(C)Sc1nc2c(c(=O)n(C)c(=O)n2C)n1Cc1cccc(C)c1 (stereo not given)	-9.29% (inactive)	
COc1cccc(NC(=O)[C@H](Cc2c[nH]c3ccccc23)NC(=O)[C@@H]2Cc3ccccc3CN2)c1	-1.61% (inactive)	
C=C(C)CNC(=S)/N=c1\scc(C)n1CC		8.91 µM (active)
Cc1nc2ccccc2c(=O)n1Cc1ccc([N+](=O)[O-])cc1	-12.2% (inactive)	
CCc1cccc(C)c1N1C(=O)CN(Cc2ccccc2)C1=S	-3.99% (inactive)	
COc1ccc(CCNC(=O)Cc2ccc(C)cc2)cc1OC	-26% (inactive)	
COc1ccc(CNC(=O)C2CCN(S(=O)(=O)c3ccc(SC)cc3)CC2)cc1	-15.2% (inactive)	
CCCN(CC1COc2ccccc2O1)C(=S)Nc1ccc(C)cc1 (stereo not given)		12.6 µM (active)
CCn1ccnc1CNC(=O)CC1C(=O)NCCN1CCCc1ccccc1 (stereo not given)	-0.0781% (inactive)	
COc1ccc(-n2nc(C(=O)NCC(=O)N3CCN(c4ccccc4OC)CC3)c3ccccc3c2=O)c(OC)c1	-1.24% (inactive)	
Cc1c(Cl)cccc1NC(=O)NCc1ccc(C)n1C	6.08% (inactive)	
CCOC(=O)N1CCN(C(=O)C2CCN(c3ncnc4c3sc3cccc(F)c34)CC2)CC1	-1.75% (inactive)	
COc1cccc(CC(=O)Nc2nc(-c3ccc(OC)c(OC)c3)cs2)c1	4.05% (inactive)	

SMILES	activity, negative = inhibition	Potency
CCOC(=O)c1c(C)[nH]c2c1-c1ccccc1C(=O)C2=O		2.82 µM (active)
Cn1cc(/C=C/c2nc3ccccc3c(=O)n2-c2cccc([N+](=O)[O-])c2)c2ccccc21	-2.78% (inactive)	
Brc1ccc2ncnc(NCc3cccnc3)c2c1	3.99% (inactive)	
COc1ccc(/C=C/C2=CC(C)(C)NC(=S)N2)c(OC)c1		3.55 µM (active)
Cc1cccc(C(=O)O)c1	-10% (inactive)	
O=C(N/N=C/c1ccc(O)c2ccccc12)c1cccnc1	5.43% (inactive)	
O=C(C1CC(=O)N(c2ccc(Br)cc2)C1)N1CCCC1 (stereo not given)	2.91% (inactive)	
Cc1onc(-c2c(Cl)cccc2Cl)c1C(=O)NNC(=O)c1c(-c2c(Cl)cccc2Cl)noc1C	4.2% (inactive)	
CS(=O)(=O)N1CCN(CC(=O)NC2CCCC2)CC1	-4.75% (inactive)	
O=C(NC(=S)Nc1ccc(NC(=O)c2cccs2)cc1)c1ccc([N+](=O)[O-])cc1	-16.7% (inactive)	
CN1CCN(C(=O)C(=O)c2cn(CC(=O)N3CCCC3)c3ccccc23)CC1	-3.11% (inactive)	
O=C(CCCC(=O)N1CCN(c2cccc(Cl)c2)CC1)c1ccccc1	1.45% (inactive)	
CN(C)/C=C1\C=C(c2ccccc2)OC1=O		35.5 µM (active)
COc1ccc(C(=O)NCc2nnc(SCC(=O)Nc3cccc(OC)c3)o2)cc1	-0.7% (inactive)	
O=C(O)C[C@@H]1NC(=O)[C@H](Cc2ccccc2)NC1=O	-0.0827% (inactive)	
COc1ccc(NC(=O)c2sc3nc(C)nc(N4CCN(c5ccccn5)CC4)c3c2C)c(OC)c1	-22.9% (inactive)	
CCNc1ncc2ncc(=O)n(CCc3ccccc3)c2n1	-14.9% (inactive)	
CCOc1ccc2c(c1)C(c1ccc(C)cc1)=NNC(c1ccc(C)cc1)=N2		15.8 µM (active)
CCn1c(-c2ccoc2C)n[nH]c1=S	-27% (inactive)	
CC1CCCN(S(=O)(=O)c2ccc(-c3ccc(=O)[nH]n3)o2)C1 (stereo not given)	-0.807% (inactive)	
CNc1nc(-c2ccccc2OC)nc2ccccc12	-16.4% (inactive)	
O=C(CCc1ccccc1)NNC(=O)c1ccc(Br)cc1	2.7% (inactive)	

SMILES	activity, negative = inhibition	Potency
Cc1nc2ccc(C(=O)N(C)CC3CCCN(CCc4ccc(Cl)cc4)C3)cc2[nH]1 (stereo not given)	-1.01% (inactive)	
CC(C)=N/N=C1/NC(=O)C(Cc2ccccc2)S1 (stereo not given)		2.82 µM (active)
Oc1cccc(C2c3[nH]c4ccccc4c3CCN2Cc2cnn(-c3ccccc3)c2)c1 (stereo not given)	-0.197% (inactive)	
CC1CCN(c2ccc(C(=O)NCc3ccc4c(c3)OCO4)cc2[N+](=O)[O-])CC1	2.28% (inactive)	
O=C(Nc1ccc2nc3n(c(=O)c2c1)CCCCC3)c1ccccc1Cl	-19.2% (inactive)	
O=C(Nc1ccc(C(=O)NCc2ccccc2Cl)cc1)C1=CSCCO1	-5.26% (inactive)	
Cc1ccc(S(=O)(=O)N2CCOCC2)cc1C(=O)NC(=S)N(Cc1ccccc1)C(C)C		3.98 µM (active)
CCOc1ccc(S(=O)(=O)N2CCCC(C(=O)N3CCC(C(N)=O)CC3)C2)cc1Cl (stereo not given)	6.23% (inactive)	
C=CCn1c(SCC(=O)NC)nnc1C12CC3CC(CC(C3)C1)C2	0.249% (inactive)	
CC(C)(C)c1ccc(SCCc2ccncc2)cc1		17.8 µM (active)
COC(=O)c1ccc(N2CCOCC2)c(NC(=O)c2ccc(Br)o2)c1	-9.5% (inactive)	
CCCc1cc(=O)oc2cc(OCC(=O)Nc3ccc(CN4CCOCC4)cc3)c(Cl)cc12	-13% (inactive)	
O=C(NCCNc1ccccc1[N+](=O)[O-])c1ccccc1F	-4.92% (inactive)	
CC1(C)Cc2c(sc(NC(=O)C(=O)NCC3CCCO3)c2C(=O)O)CO1 (stereo not given)	9.69% (inactive)	
Cc1ccc2nc(-c3ccc(NC(=O)c4cccnc4)cc3)oc2c1		1.26 µM (active)
COc1ccc(/C=N/OCc2ccccc2C#N)c(OC)c1	5.87% (inactive)	
Cc1c(C)c2ccc(OCC(=O)N3CCN(c4cccc(Cl)c4)CC3)cc2oc1=O	-5.7% (inactive)	
Cc1ccc(/C=C2\CCn3c2nc2cc(C(=O)O)ccc2c3=O)c(C)c1	5.94% (inactive)	
Cc1ccc(C)c(N2CCN(C(=O)CCCCCn3c(=S)[nH]c4ccc(N5CCOCC5)cc4c3=O)CC2)c1		5.62 µM (active)
COc1ccc2[nH]cc(CCN3C(=O)c4ccc(C(=O)O)cc4C3=O)c2c1	-9% (inactive)	
CC1CCN(C(=S)NC(=O)c2ccccc2Br)CC1		3.55 µM (active)
CCC(Cc1ccccc1)NS(=O)(=O)c1ccc2c(c1)NC(=O)CS2 (stereo not given)	1.55% (inactive)	

SMILES	activity, negative = inhibition	Potency
Cc1ccc(-c2ccc(=O)n(Cc3ccc(F)cc3Cl)n2)cc1	-19% (inactive)	
CCCOc1ccc(-c2c(C(=O)N/N=C/c3ccco3)nnn2-c2nonc2N)cc1		15.8 µM (active)
Cc1noc(C)c1C(=O)OCC(=O)/C=C1\N(C)c2ccccc2C1(C)C	-5.14% (inactive)	
COC(=O)CNC(=O)c1ccc(OC2CCN(C(=O)C3CC3)CC2)cc1	3.08% (inactive)	
O=C(CCCc1ccccc1)NCc1ccccc1	-5.36% (inactive)	
CC(C)CC(=O)N1CCN(Cc2cccc(Cl)c2)CC1	-11.5% (inactive)	
COc1ccc(C(=O)NCc2nnc(SCC(=O)NC3=NCCS3)n2C)cc1	2.32% (inactive)	
COc1ccc(C(=O)Nc2ccc(C3(C#N)CCCC3)cc2)cc1OC	6.7% (inactive)	
CC(=O)c1c(C)oc2ccc(NS(=O)(=O)c3ccccc3)cc12	-22.8% (inactive)	
CCCCN1C(=S)NC[C@@H]1C(C)CC (stereo not given in full)		10 µM (active)
CCOC(=O)c1cc(C(=O)Nc2ccc(S(=O)(=O)Nc3ccc(OC)cc3)cc2)nn1C	-13.2% (inactive)	
COC(=O)c1cc(S(=O)(=O)Nc2ccc(C)c(F)c2)c[nH]1	6.68% (inactive)	
COC(=O)c1c(NC(=O)C2CC(C)=C(C)CC2C(=O)O)sc2c1CCCCC2 (stereo not given)	-2.79% (inactive)	
O=[N+]([O-])c1cc([N+](=O)[O-])c(Oc2cc(F)cc(F)c2F)cc1NN1CCCCC1	4.75% (inactive)	
COc1ccc(CSc2nnnn2-c2ccc(C(=O)O)cc2)cc1	-2.54% (inactive)	
O=C(N/N=C/c1cccc([N+](=O)[O-])c1)c1ccncc1	-2.67% (inactive)	
O=C1C(=O)N(CCN2CCOCC2)C(c2cccc(Cl)c2)/C1=C(/O)c1ccc2c(c1)OCO2 (stereo not given)	6.2% (inactive)	
C/C=C/C=N/NC(=O)c1ccncc1	-9.63% (inactive)	
CC1CCC(NS(=O)(=O)c2ccc3c(c2)CC(=O)N3)CC1 (stereo not given)	2.3% (inactive)	
C=CCn1c(=O)c(C(=O)NCc2ccc3c(c2)OCO3)c(O)c2ccccc21	-4.31% (inactive)	
CCOc1ccccc1NC(=O)C12CC3CC(C1)CC(c1ccc(C)cc1)(C3)C2	-12.1% (inactive)	
COc1cccc(CNS(=O)(=O)c2ccc3c(c2)CC(C)N3C(C)=O)c1 (stereo not given)	-3.21% (inactive)	
